Tg IFNy HTS: T. gondii growth inhibition with IFN-gamma, primary screen, cell-based. Toxoplasma gondii growth in IFN-gamma-treated host cells; active compounds read low. activity change, negative = inhibition, % (concentration not given with the values). actives 3.8% (n = 69,000); in the data active = activity change below about -70%, passing the limit was not always enough;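 note: host cells are HeLa cells infected with Toxoplasma gondii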
Large screens that a line does not name were inactive; ! = a repeat was not active. Shown is part of a subset that was picked to be rich in hits.

Cc1nc2nc(CC(=O)Nc3nc4c(s3)CCCCCC4)[nH]n2c(=O)c1C	none
CCS(=O)(=O)Nc1ccc2c(c1)C(=O)N(C)[C@H]1CC[C@@H](CC(=O)NC3CCCCC3)O[C@H]1CO2	none
CCOC(=O)c1cnn2c1nc(N1CC(C)CC(C)C1)c1ccccc12 (stereo not drawn)	none
COc1cc(C(=O)N2CCC3(CC2)NC(=O)c2ccc(Cl)cc2N3)cc(OC)c1OC	none
Cc1noc(C)c1NC(=O)Nc1ccc2c(c1)C(=O)N([C@H](C)CO)C[C@@H](C)[C@H](CN(C)S(=O)(=O)c1cccs1)OCCCC[C@@H](C)O2	none
CNc1cc(-c2ccccc2OCCn2ccnc2)c2cc[nH]c2n1	none
CCOc1ccc(S(=O)(=O)N2CCc3nc(-c4ccc(OC)cc4)sc3C2)cc1	none
Cc1cccc(C2c3[nH]c4ccccc4c3CCN2C(=O)c2ccccc2)c1 (stereo not drawn)	none
Cc1cccc(-c2nc(Cn3nnc(C(=O)NCc4cccc(Cl)c4)c3C)c(C)o2)c1	Tg IFNy HTS -97
CS(=O)(=O)N(CC(=O)O)C1CCCCC1	none
CCCCOc1cc(CC2CNC(=O)N2)ccc1OC (stereo not drawn)	Tg IFNy HTS -72!
CCCc1ccc(C2CC(=O)Nc3cc4c(cc32)OCO4)o1 (stereo not drawn)	Tg IFNy HTS -88
CCC1=NOC(CNC(=O)c2ccc(Cn3nc(C)cc3C)cc2)C1 (stereo not drawn)	none
NC(=O)c1ccc(-c2nc(-c3ccc4c(c3)OCO4)c(-c3ccccn3)[nH]2)cc1	none
C=CCN1CCN(C)C2(CCN(Cc3nccn3C)CC2)C1=O	none
Cc1cc(O)cc(=O)n1CCCC(=O)O	none
Cc1cc(I)ccc1Nc1c(C(=O)NOCC2CC2)cc(F)c(F)c1F	Tg IFNy HTS -82
COc1cc(Nc2nc(-c3nnc(-c4cccc(C)c4)o3)nc3ccccc23)cc(OC)c1	Tg IFNy HTS -130
CN1C(=O)c2cc(NC(=O)c3ccc(C(F)(F)F)cc3)ccc2OC[C@H]2O[C@@H](CC(=O)NCc3ccc4c(c3)OCO4)CC[C@H]21	none
CC(=O)Nc1cccc(-c2ccc(C(=O)N3CCOCC3)o2)c1	none
CSc1nn(-c2c(Cl)cc(C(F)(F)F)cc2Cl)c(N)c1C#N	Tg IFNy HTS -101
O=S1(=O)c2ccccc2O[C@H]2CCN(Cc3ccc(Cl)cc3)CC[C@H]2N1CC1CC1	Tg IFNy HTS -89
Cc1cc(C(=O)Nc2ccc3c(c2)C(=O)N(C)[C@H]2CC[C@H](CC(=O)NCc4ccc(-c5ccccc5)cc4)O[C@@H]2CO3)no1	none
CC(C)C(=O)N1CCc2c([nH]c3ccccc23)C12C(=O)Nc1ccc(Br)cc12 (stereo not drawn)	none
N#Cc1cccc(-c2ccc3c(c2)[C@@H]2[C@@H](CCN2C(=O)c2ccccc2F)[C@H](CO)N3)c1	none
O=S(=O)(NC1CCC12CCN(Cc1cccs1)CC2)c1ccccc1 (stereo not drawn)	none
C[C@H]1O[C@@H](O[C@H]2[C@@H](O)C[C@H](O[C@H]3[C@@H](O)C[C@H](O[C@H]4CC[C@]5(C)C6CC[C@]7(C)[C@@H](C8=CC(=O)OC8)CC[C@]7(O)C6CC[C@@H]5C4)O[C@@H]3C)O[C@@H]2C)C[C@H](O)[C@@H]1O (stereo partly drawn)	Tg IFNy HTS -79.7!
COc1ccc(OS(=O)(=O)c2sc3ccc(Cl)cc3c2C)cc1	Tg IFNy HTS -104.0
COc1ccc2c3c([nH]c2c1)[C@@H](CO)N(C(=O)Nc1ccc(F)cc1)CC31CCN(C(=O)c2ccccc2F)CC1	none
CCS(=O)(=O)N1CCC2(CC1)CN(S(=O)(=O)c1ccc(C)cc1)[C@@H](CO)c1[nH]c3cc(OC)ccc3c12	none
CCN(CC)Cc1cnc2n1CCN(c1ncccn1)CC2	none
Cc1cc(C)cc(NC(=O)C(=O)NCCc2csc(-c3ccc(F)cc3)n2)c1	Tg IFNy HTS -93
CN(C)CCN(Cc1ccco1)S(=O)(=O)c1ccc2[nH]c(=O)ccc2c1	none
Cc1ccc(-c2cc(C(F)(F)F)nn2-c2nc(-c3ccccc3)cs2)cc1	none
CC(C)C[C@H](N[C@@H](Cc1cncn1Cc1cc(Cl)cc(Cl)c1)C(=O)O)C(=O)O	none
Cc1cccc(NC(=O)Cn2ncc3c(N4CCN(c5ccccn5)CC4)ncnc32)c1	none
O=C(CN1C(=O)CCc2cc(S(=O)(=O)N3CCCC3)ccc21)Nc1cccc(Br)c1	Tg IFNy HTS -108
COc1ncccc1C(=O)N1CCOC(c2ccc(Cl)c(Cl)c2)C1 (stereo not drawn)	none
O=C(NCCCN1CCOCC1)c1ccccn1	none
COc1ccc(Cl)cc1-c1ncncc1C(C)C	none
COc1ccc(-c2nc3c(s2)CN(S(=O)(=O)c2ccc(C(C)C)cc2)CC3)cc1	none
Cc1ccc(CN2CCN(Cc3cnc(C)[nH]3)CC2=O)cc1	none
CN1C(=O)c2cc(NC(=O)Nc3ccc(Cl)cc3)ccc2OC[C@H]2O[C@H](CC(=O)NCCN3CCCCC3)CC[C@@H]21	none
COc1cc([C@@H]2c3cc4c(cc3[C@@H](O[C@@H]3O[C@@H]5CO[C@@H](C)O[C@H]5[C@H](O)[C@H]3O)[C@H]3COC(=O)[C@H]23)OCO4)cc(OC)c1O	Tg IFNy HTS -80
CCCN1C[C@H](C)[C@H](OC)CN(C)C(=O)c2ccc(NS(=O)(=O)c3cn(C)cn3)cc2OC[C@H]1C	none
COCC(=O)NC[C@H]1[C@H](c2ccccc2)[C@H](CO)N1C(=O)c1ccccc1	none
O=C(O)CSc1nc2ccc(Cl)cc2[nH]1	none
N#CCN1CC2(CCN(S(=O)(=O)c3cccs3)CC2)c2ccccc21	none
COc1ccc(CN(C)CCc2ccccn2)cc1OC	none
CCC(NC(=O)c1c[nH]c(=O)[nH]1)c1ccccn1 (stereo not drawn)	none
CC(C)c1cc(C2CCN(C(=O)c3ncc(F)cc3F)CC2)[nH]n1	none
CN1C(=O)c2cc(NC(=O)c3ccc(C(F)(F)F)cc3)ccc2OC[C@H]2O[C@H](CC(=O)NCc3ccc4c(c3)OCO4)CC[C@H]21	none
Cc1nc(-c2cccs2)sc1NC(=O)Nc1ccc(Cl)cc1	none
CC(C)NC(=O)Nc1ccc2c(c1)C(=O)N([C@@H](C)CO)C[C@@H](C)[C@@H](CN(C)C(=O)C1CCCCC1)OCCCC[C@H](C)O2	none
CN1CCN(C2CCN(C(=O)Nc3cc(Oc4ccc(NC(=O)C5(C(=O)Nc6ccc(F)cc6)CC5)c(F)c4)ccn3)CC2)CC1	none
O=C1CO[C@H]2CN(C(=O)CCc3ccccc3)C[C@@H]2N1	none
COc1ccc(S(=O)(=O)N2CCC(c3nc(C(=O)N(C)C)c(C)o3)CC2)cc1	none
COc1ccc2c3c([nH]c2c1)[C@@H](CO)N(Cc1ccccc1F)CC31CN(CC2CC2)C1	none
CC(C)c1ccc(/C=C/C(=O)O)cc1	none
Cc1ccc(NC(=O)C(=O)NCCc2csc(-c3ccc(F)cc3)n2)cc1C	none
C[C@H](CO)N1C[C@H](C)[C@@H](CN(C)S(=O)(=O)c2cccc(C#N)c2)OCc2cn(nn2)CCCC1=O	none
Nc1ccccc1SCC(O)Cn1ccc2ccccc21 (stereo not drawn)	none
CN(C)CC(=O)N1[C@H](CO)[C@H](c2ccc(-c3cccc(C(=O)N(C)C)c3)cc2)[C@@H]1C#N	none
COc1ccc(CNC(=O)c2nc3c(s2)CCN(C(C)=O)CC3)cc1	none
N#Cc1cnn(-c2ncnc3c2cnn3-c2ccccc2)c1N	Tg IFNy HTS -93
Cc1ccc(C)c(OCC(=O)N(C)Cc2cc(C(C)C)on2)c1C	none
O=C(Nc1ccc([N+](=O)[O-])cc1Cl)c1cc(Cl)ccc1O	Tg IFNy HTS -76!
O=C(c1ccccc1)N1CC[C@@H]2Oc3ccccc3S(=O)(=O)N(CC3CC3)[C@@H]2CC1	none
COc1ccc(C(=O)Nc2n[nH]c(CSc3nc4ccccc4s3)n2)cc1	none
COc1ccc(CNC(=O)c2nc(Nc3ccccc3)c3ccccc3n2)cc1OC	none
Cc1n[nH]c(C)c1CCCN(C)C(=O)c1cccs1	none
CC1CCN(c2ncc(-c3cncn3CCCC(C)(C)CO)cn2)CC1	none
Nc1cc2ncnc(Nc3cccc(Br)c3)c2cc1N	none
Cc1ccc(NC(=O)N2CCC3(CC2)NC(=O)c2ccccc2N3C)cc1C	none

Source: PubChem BioAssay (Broad Institute)
